# Reference: PubChem BioAssay (NCATS)
# Values joined by “and” are separate entries in the source; they are usually repeats but may differ in a detail not shown here. Equal entries are not always repeated. A number with no mark means an inactive call. Inconclusive results are not listed. A structure can be active in one record and inactive in another. Active and inactive are the calls of the source. Unless noted, the call rests on the fitted dose curve; in most records, active means well fitted curve in the direction sought with a large enough effect; inconclusive means small, poorly fitted or top-dose-only effect, or another doubt; inactive means no such curve, though single readings can be large; an effect the other way counts as inactive or inconclusive.
# What was measured:
# [1] = Drug repurposing screens with cells derived from glioblastoma tumor samples (AID 1345199); conditions: GBM patient neurospheres viability, ATP luminescence, 48 h; further: nearly all actives have a fitted effect of over 40% in size; further: potency means the concentration at half of the fitted maximal effect; on activity, negative = cell killing: on the % scale 0 is the no-effect control and ±100 the full control effect
# In short: (§1)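 Four patient lines of CD133+ GBM neurospheres were screened at several concentrations; hits were retested in those lines plus three slower-growing GBM lines, using 48-hour treatment and ATP-based viability.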
# [2] = qHTS assay to identify inhibitors of the type 1 interferon - major histocompatibility complex class I in skeletal muscle: Counter screen cell viability and HiBit confirmation (AID 1347412); conditions: iHSKM muscle cells + IFN-b, HiBiT or CellTiter-Glo, 24 h; for activity change, negative = inhibition: at 45.9 µM (top of the series); further: potency means the concentration at half of the fitted maximal effect; on activity change, negative = inhibition: on the % scale 0 is the no-effect control and ±100 the full control effect; on all read-outs here: nearly all actives have a fitted effect of over 60% in size
# In short: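 After 24 h with human IFN-beta (4 ng/ml) and compound titrations (top 46 uM final, 1:3, 12 points), HLA-B HiBit myoblasts were lysed for either Nano-Glo HiBiT luminescence or CellTiter Glo viability on paired plates.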
# [3] = test system: astro; experiment: Drug repurposing screens with cells derived from glioblastoma tumor samples (AID 1345199); conditions: viability, ATP luminescence, 48 h; series mostly up to 45.9 µM; further: nearly all actives have a fitted effect of over 40% in size; further: potency means the concentration at half of the fitted maximal effect; on activity, negative = cell killing: on the % scale 0 is the no-effect control and ±100 the full control effect
# In short: as §1
# [4] = target: Nuclear receptor subfamily 1 group I member 2 (Rattus norvegicus) (UniProt Q9R1A7); experiment: qHTS assay for small molecule activators of the rat pregnane X receptor (rPXR) signaling pathway (AID 651751; call rule not given here; further: 0% is about no effect); conditions: rPXR reporter cells, luciferase (One-Glo), 24 h
# Sequence of Nuclear receptor subfamily 1 group I member 2 (Rattus norvegicus) (Q9R1A7 whole entry, looked up): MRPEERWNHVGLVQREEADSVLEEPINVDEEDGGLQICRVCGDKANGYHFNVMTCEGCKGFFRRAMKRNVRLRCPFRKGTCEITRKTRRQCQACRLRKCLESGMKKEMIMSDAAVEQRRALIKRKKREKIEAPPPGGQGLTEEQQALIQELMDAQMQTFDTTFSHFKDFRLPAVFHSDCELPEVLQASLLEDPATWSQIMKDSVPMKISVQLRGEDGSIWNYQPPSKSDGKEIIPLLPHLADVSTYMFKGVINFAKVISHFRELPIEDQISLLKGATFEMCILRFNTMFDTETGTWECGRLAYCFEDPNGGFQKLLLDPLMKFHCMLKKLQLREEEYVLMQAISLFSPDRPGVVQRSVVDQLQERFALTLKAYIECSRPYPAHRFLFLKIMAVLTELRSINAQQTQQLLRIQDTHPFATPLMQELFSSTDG
# [5] = qHTS assay for small molecule activators of the human pregnane X receptor (PXR) signaling pathway (AID 720659; call rule not given here; further: 0% is about no effect); conditions: DPX-2 HepG2 CYP3A4-luciferase, 24 h; series mostly up to 92.3 µM
# [6] = at 45.9 µM (top of the series), tumour line B
# [7] = at 45.9 µM (top of the series), tumour line D
# [8] = at 46 µM (top of the series), tumour line A
# [9] = at 46.1 µM (top of the series), tumour line C
smiles,measurement,setting,value
CC(C)Cc1ccc([C@H](C)C(=O)O)cc1,"activity, negative = cell killing",[1]; [6],4.71%
same,"activity, negative = cell killing",[1]; [7],0.88%
same,"activity, negative = cell killing",[1]; [8],-14%
same,"activity, negative = cell killing",[1]; [9],8.55%
CCOC(=O)N1CCN(/[N+]([O-])=N/Oc2ccc([N+](=O)[O-])cc2[N+](=O)[O-])CC1,Potency,[2]; HiBiT,6.25 µM (active)
same,"activity change, negative = inhibition",[2]; Viability,17.2%
O=C(NOCC1CC1)c1cc(Br)c(F)c(F)c1Nc1ccc(I)cc1Cl,"activity change, negative = inhibition",[2]; Viability,-18.5%
CCCCCC[C@@H](O)C/C=C\CCCCCCCC(=O)O,"activity, negative = cell killing",[1]; [7],-4.78% and -10.9%
same,"activity, negative = cell killing",[1]; [8],-28%
same,"activity, negative = cell killing",[1]; [9],-19.3% and -4.11%
same,Potency,[1]; tumour line A,20 µM (active)
same,Potency,[3],inactive
CCCCC[C@H](O)/C=C/[C@@H]1[C@@H](C/C=C\CCCC(=O)O)[C@@H](O)C[C@H]1O,"activity, negative = cell killing","[1]; at 20 µM (top of the series), tumour line C",-5.83%
same,"activity, negative = cell killing","[1]; at 21.2 µM (top of the series), tumour line B",0.321%
same,"activity, negative = cell killing","[1]; at 21.2 µM (top of the series), tumour line D",-15.4%
same,"activity, negative = cell killing",[1]; [6],1.47%
same,"activity, negative = cell killing",[1]; [7],-6.45%
same,"activity, negative = cell killing",[1]; [8],-9.88%
same,"activity, negative = cell killing",[1]; [9],-1.95%
same,Potency,[3],inactive
Oc1ccccc1O,max response,[4],2.32%
same,outcome,[5],inactive
C#C[C@]1(O)CC[C@H]2[C@@H]3CCc4cc(O)ccc4[C@H]3CC[C@@]21C,"activity, negative = cell killing",[1]; [6],-15.9%
same,"activity, negative = cell killing",[1]; [9],2.3%
same,Potency,[1]; tumour line A,12.6 µM (active)
COc1cc(/C=C/C(=O)CC(=O)/C=C/c2ccc(O)c(OC)c2)ccc1O,"activity, negative = cell killing",[1]; [6],-25.8%
same,"activity, negative = cell killing",[1]; [7],-25.7%
same,"activity, negative = cell killing",[1]; [9],-20.1%
same,Potency,[1]; tumour line A,12.6 µM (active)
Cc1ccc(S(=O)(=O)/C=C/C#N)cc1,Potency,[2]; HiBiT,5.57 µM (active)
same,Potency,[2]; Viability,17.6 µM (active)
